# These entries were drawn from the full list.
# aSyn 5UTR act – Activators via SNCA 5'UTR binding, MLPCN; activity score, % (tested at 7.5 µM), hits read low; 7.1% of 300,000 active; alpha-synuclein 5'UTR reporter, activators screen; in the data active = activity score below about -60%
# The depositor's hits bear a star.
SMILES,aSyn 5UTR act
CCc1ccc2c(c1)C(=O)c1ccccc1C2=O,-199*
CCSc1nnc(NC(=O)c2cc3c(s2)CCCC3)s1,-187*
Cc1cccc(C(=O)O/N=C(\N)c2cccc([N+](=O)[O-])c2)c1,-157*
Cc1ccc(C)c(NC(=S)NNC(=O)c2csc(C)c2C)c1,-92*
CSc1nc2sc3c(c2c(=O)n1C)CCC(C)C3 (stereo not drawn),-165*
COc1ccc(Cc2nc3ccc(C(=O)NCCCSC)cc3o2)cc1OC,-99*
COc1ccccc1CCCNC(=O)C1CCC(=O)N(Cc2ccccc2F)C1 (stereo not drawn),-130*
CN1CCc2c(sc(/N=C/c3cc(Cl)ccc3O)c2C#N)C1,-157*
CCOc1ccc2c(c1)sc(=NC(=O)C1CC1)n2C,-215*
CCc1noc(C)c1C(=O)Nc1nc(-c2cccs2)cs1,-66*
Cc1cccc(C)c1OCC(=O)Nc1cccc(-c2nnc(-c3ccccc3)o2)c1,-91*
CCN(c1ccccc1)S(=O)(=O)c1ccc(C(=O)Nc2nnc(C3CC3)o2)cc1,71
Cc1cc(/C=N\NC(=O)c2cccs2)c(C)n1-c1ccc2ncccc2c1,-145*
COc1cccc(/C=N/Nc2nn3cnnc3c3ccccc23)c1,-62*
Cc1ccc(NC(=O)Nc2ccnc(-c3cccnc3)n2)cc1,110
C/C(=N/OCC(=O)Nc1ccccc1)c1cccs1,-131*
Cc1ccc(-n2nnnc2CNC(=O)c2ccc([N+](=O)[O-])o2)cc1C,-98*
CCOC(=O)c1sc(N/N=C/c2ccccc2)nc1C,-207*
Cc1cc(C(=O)Nc2ccc([N+](=O)[O-])cn2)cs1,-137*
O=C(Nc1cnc2sc3c(n2c1=O)CCCC3)c1ccc(F)cc1,-105*
CC(C)CCNC(=O)/C=C/c1ccc(Br)cc1,-64*
Cc1c(C(=O)NCCCN2CCOCC2)oc2c1C1(CCC2)SCCS1,-70*
COc1ccc(C(=O)N/N=C/C(=O)c2ccccc2)cc1,-133*
Cc1ccccc1OCCOc1cccc(/C=N/NC(=O)Cc2nnc(N)s2)c1,-84*
Nc1c(C(=O)N/N=C/c2cccnc2)cnn1-c1ccccc1,-67*
SMILES,aSyn 5UTR act
O=C(NCCc1ccccc1)c1cccnc1,-99*
O=C(Nc1ccc2nc(-c3ccccc3)[nH]c2c1)c1ccco1,-205*
NC(=O)c1cc(-c2csc(-c3cccnc3)n2)ccc1O,-102*
N#CCC(=O)Nc1ccc(C(=O)OCC(=O)c2ccc3c(c2)OCCO3)cc1,-112*
COc1ccc(OC)c2c1sc(=NC(=O)C1COc3ccccc3O1)n2C (stereo not drawn),-128*
CCCCCNc1nc(-c2ccccc2)cs1,-169*
O=C(NC1CC1)c1cc2c(s1)-c1ccccc1OC2,-82*
Cc1ccc2[nH]c3c(c2c1)CC/C(=C/c1ccccc1)C3=O,-194*
C/C(=N\Nc1ccc(C(F)(F)F)cn1)c1ccncc1,-148*
CCOc1ccccc1C1C2=C(COC2=O)Nc2cc3c(cc21)OCO3 (stereo not drawn),117
Cc1ccc2[nH]c(C(=O)N3CCCCC3)cc2c1,-98*
Clc1ccc(Nc2nc3cccnc3s2)cc1,-144*
Cc1cccc(/C(N)=N/OC(=O)CCc2ccccc2)c1,-157*
COc1ccc(/C=C/c2nc3ccccc3n2C)cc1,109
CCC(=O)N1CCN(c2ccc(NC(=O)c3ccc([N+](=O)[O-])o3)cc2)CC1,61
O=C(Cc1cccs1)NCc1cccc(Br)c1,-112*
O=C(NC(C(=O)c1ccccc1)N1CCCCC1)c1ccccc1 (stereo not drawn),-87*
COc1ccc(NC(=O)C(=O)Nc2cccc3cccnc23)cc1OC,-114*
CC1CCCN(C(=O)c2ccc(-c3ccccc3Cl)o2)C1 (stereo not drawn),-136*
CCOC(=O)c1c(C)[nH]c(C(=O)OCc2ccccc2)c1C,-165*
COc1ccc(C2C(CC(=O)O)=C(Nc3ccccc3)C(=O)N2c2ccccc2)cc1 (stereo not drawn),-86*
Cc1cc(OCCN2CCOCC2)ccc1[N+](=O)[O-],-80*
O=C(COc1ccccc1)Nc1ccc(Cl)cc1Cl,-154*
CCN(CC)C(=O)CCCOc1ccc(Cl)cc1Cl,-96*
COc1ccc(S(=O)(=O)N2CCN(c3ccccn3)CC2)cc1[N+](=O)[O-],45
SMILES,aSyn 5UTR act
COc1cc(NC(=O)C/C(C)=N/NC(=O)c2cccs2)c(OC)cc1Cl,-153*
CCCc1ccc2oc(C(=O)N(C)Cc3cnccn3)c(C)c2c1,-73*
Cn1cccc1CNC(=O)Nc1ccc(Cl)c(Cl)c1,-212*
Cc1onc(-c2ccccc2)c1C(=O)OCCOc1cccc(Cl)c1,-70*
COc1ccc(C(=O)O/N=C(/c2ccccc2)c2ccncc2)cc1,-72*
COc1cc(CNc2ccc(C)c(C)c2)cc(OC)c1OC,-166*
O=C(Nc1ccc(-c2nc3ccccc3[nH]2)cc1)C1CCCO1 (stereo not drawn),77
Cc1scc(C(=O)N/N=C/c2ccsc2)c1C,-162*
CCc1ccc(NC(=O)c2cnc(SC)nc2C)cc1,-93*
O=[N+]([O-])c1ccccc1NCCNc1ncc(C(F)(F)F)cc1Cl,-77*
Cc1ccccc1NC(=O)CSc1nc2ccccc2o1,-158*
Cc1cc(CN2CCCC(C(=O)Nc3ccc(-c4nc5ccccc5[nH]4)cc3)C2)n[nH]1 (stereo not drawn),-121*
CCOC(=O)c1ccc(N2Cc3ccccc3C2=NC(=O)c2cccc([N+](=O)[O-])c2)cc1,-212*
COCCn1c(C)cc(C(=O)Cn2nc(C(=O)O)c3ccccc3c2=O)c1C,-116*
FC(F)Sc1ccc(NC(=S)NC2CCCCC2)cc1,-109*
COC(=O)c1cc(/C=C/c2ccccc2)[nH]n1,-117*
Cn1cccc1C(=O)C(=O)Nc1ccc(Cl)cc1,-119*
Cc1occc1-c1nnc(SCC(=O)Nc2ccccn2)o1,-115*
Clc1ccc2oc(-c3cccnc3)nc2c1,-119*
CC(=O)Nc1ccc(/C=C/c2ccc3c([N+](=O)[O-])cccc3n2)cc1,-164*
CC(C)Oc1ccc(C(=O)Nc2ccc(NC(=O)c3ccco3)c(Cl)c2)cc1,-106*
S=c1[nH]nc(-c2ccco2)n1/N=C/C(Cl)=C/c1ccccc1,-172*
COc1ccc2nc(SCc3ccccc3C)nc(C)c2c1,-107*
COc1ccc(/C=C/C(=O)c2cc(F)ccc2OC(=O)c2ccccc2C)cc1OC,82
CN(CC(=O)Nc1nc2ccccc2s1)S(=O)(=O)c1ccccc1,-83*
SMILES,aSyn 5UTR act
COCC(=O)Nc1nc(-c2ccc(-c3ccccc3)cc2)cs1,-220*
Cc1ccccc1-c1noc(-c2ccc(O)cc2)n1,-226*
CCc1c(C)nc(SCC(=O)c2cccs2)c(C#N)c1C,-269*
Cn1cc(Cl)cc(C(=O)Nc2ccccc2)c1=O,-133*
COC(=O)c1ccc(NC(=O)CNc2ccccc2)cc1,-99*
O=C(O)CC(C(=O)O)n1nc(-c2ccccc2)cc1-c1ccccc1 (stereo not drawn),-77*
CC(=O)C1=C(C)NC(SCC(=O)c2cc(Cl)ccc2Cl)=C(C#N)C1c1ccco1 (stereo not drawn),-130*
Cn1c2c(c(=O)n(C)c1=O)C(C(F)(F)F)(C(F)(F)F)N=C(c1ccc(Cl)cc1)N2,99
Cc1cccc(C)c1OCc1cc(C(=O)NC2CCC2)no1,-66*
CC(C)Oc1ccccc1C1Nc2ccccc2C(=O)N1c1ccc2c(c1)OCCO2 (stereo not drawn),68
N/C(=N\OC(=O)c1cccc(Br)c1)c1ccccc1,-305*
CCCc1cc(C(=O)Nc2ccccc2SC)no1,-155*

# Source: PubChem
